Bioassay records from PubChem BioAssay.
aSyn UTR act = Activators via SNCA 5'UTR binding, MLPCN | alpha-synuclein 5'UTR reporter, activators screen | activity score, % (tested at 7.5 µM), hits read low | actives 7.1% (n = 300,000); in the data active = activity score below about -60%
Active calls of the source: *. The list is a sample of the results.

SMILES | aSyn UTR act
O=C(CCc1ccccc1)Nc1ccc(Cl)cn1 | -314*
Cc1ccc(-n2ncc(Cl)c2C(=O)NCc2ccccc2)cc1 | -83*
Cc1cc(C2=NNC(=Nc3ccccc3)SC2)c(C)n1C | -80*
COc1cccc(CN2C(=O)C3(C(C#N)=C(N)OC4=C3C(=O)CCC4)c3ccccc32)c1 (stereo unspecified) | 63
O=C(N/N=C1\CCCc2ccccc21)c1cccc(Br)c1 | -93*
Clc1ccc(-n2ncc3c(NCc4cccnc4)ncnc32)cc1Cl | -87*
Cc1ccc(Nc2ncc3c(n2)CC(C)CC3=O)c(C)c1 (stereo unspecified) | -82*
CN(C(=O)c1cccc(COc2ccc(Cl)cc2Cl)c1)c1ccccc1 | -120*
COc1ccccc1C(=O)Nc1nc2ccc(S(C)(=O)=O)cc2s1 | -118*
Cc1ccc(C(=O)/C=C/Nc2cccc(O)c2)cc1 | -194*
CCCOc1ccc(C(=O)C(CN2CCOCC2)c2ccccc2)cc1 (stereo unspecified) | -120*
CCOC(=O)c1ccc(Nc2nc(-c3cccnc3)nc3ccccc23)cc1 | -103*
Cc1cccc(C)c1OCC(=O)Nc1cccc(-c2nnc(-c3ccccc3)o2)c1 | -91*
COc1cccc(/C=C/C(=O)c2ccc(NC3=NCCCS3)cc2)c1 | -101*
Nc1nc(N)c2cc(Sc3ccc4ccccc4c3)ccc2n1 | 96
CCc1ccc(C(=O)Nc2nc3ccccc3[nH]2)cc1 | 88
O=C(Nc1ccc2nc(-c3ccccc3)[nH]c2c1)c1cccs1 | -103*
COc1ccc(/C=C/c2ccc3c(Br)ccc(O)c3n2)cc1 | -151*
Cc1ccc(C(=O)n2nc(-c3ccccc3)nc2NCc2ccco2)cc1 | -68*
CCCCCOc1ccc(NC(=O)C(=O)NCCCn2ccnc2)cc1 | 63
O=C(Nc1nc2cc3c(cc2s1)OCCO3)C1=COCCO1 | 99
CC1=CC(C)(C)N(C(=O)CNC2CCCC2)c2cc(C)ccc21 | -107*
Cc1cc(C(=O)Nc2nnc(C3CCCCC3)s2)cs1 | -136*
CCOc1ccccc1NC(=O)Nc1ccc2c(c1)OCO2 | -85*
CCc1ccc(NC(=S)Nc2cccc3cnccc23)cc1 | -87*
SMILES | aSyn UTR act
CCOc1ccc(-c2nc(CCl)cs2)cc1OC | -104*
O=c1oc2ccccc2cc1-c1cn2cccnc2n1 | -65*
NNCCc1ccccc1 | -133*
Cc1ccc(C(=O)OCC(=O)NCc2cccs2)c(C)c1 | -75*
COc1ccc(C(=O)Nc2ccc3nc(N4CCN(C)CC4)cc(C)c3c2)c(OC)c1 | -78*
Cc1ccccc1NC(=O)COc1ccc2c(c1)OC(C)(C)CC2=O | -88*
Cc1cccc(Cn2cc(SCC(=O)Nc3nccs3)c3ccccc32)c1 | -156*
COc1ccccc1/C=C1\SC(=O)N(CCC(=O)NNC(=O)c2ccccc2Cl)C1=O | -74*
CNc1ncc(C(=O)c2ccc(Cl)c(Cl)c2)s1 | -149*
Cc1ccc(NC(=O)CSc2ncc3ccccn23)cc1 | -67*
COc1ccc(NC(=O)COc2ccccc2)c(OC)c1 | -115*
COc1ccccc1C(=O)Nc1ccc2c(c1)OCCO2 | -124*
CC(=O)Nc1ccc2cc3ccc(NC(C)=O)cc3nc2c1 | -73*
CC1CN/C(=C\C(=O)c2ccccc2)C(=O)N1 (stereo unspecified) | -110*
CCc1ccccc1NC(=O)CN(C)C(=O)Cn1ncc(Cl)c(Cl)c1=O | -63*
COc1ccc(-c2csc(NC(=O)CC(C)C)n2)cc1 | -128*
CC(=O)Nc1nc(-c2ccc3c(c2)CCO3)cs1 | -125*
CCN(CC)c1ccc(-c2nn3c(-c4ccccc4OC)nnc3s2)cc1 | 83
COC(=O)c1cn[nH]c1NC(=S)Nc1ccc(Cl)c(Cl)c1 | -101*
Cc1cc(C)n2ncc(/C(N)=N/OC(=O)c3ccccc3F)c2n1 | -100*
Cn1cccc1/C=N/NC(=O)c1cc2ccccc2cc1O | -82*
CCc1nc2oc3cc(OC)ccc3c(=O)c2c(=O)n1-c1ccccc1 | -124*
Cc1cccc(-n2ncc3c(N(C)Cc4ccccc4)ncnc32)c1 | -169*
CCn1c(SCC(=O)Nc2ccc(C)cc2)nc(O)cc1=O | -71*
COc1cccc(-c2noc(-c3ccoc3C)n2)c1 | -212*
SMILES | aSyn UTR act
COc1ccc2c(c1)-c1nc(NC(=O)c3cccs3)sc1CC2 | -122*
Clc1cccc2sc(N3CCOCC3)nc12 | -64*
O=C(Nc1cccs1)Nc1ccc(F)cc1F | -119*
N#C/C(=C\c1ccc(O)cc1)c1nc2ccccc2o1 | -120*
Cc1ccnc(NC(=O)CCCNC(=O)c2ccc(Cl)cc2)c1 | -182*
Nc1cc(N)nc(SCC(=O)N2CCc3ccccc32)n1 | -87*
Cc1ccc(C(=O)Nc2ccn(Cc3ccc(F)cc3)n2)o1 | -65*
Cc1ccc(S(=O)(=O)N2CCCCC2CCNC(=O)C(=O)NCCc2ccco2)cc1 (stereo unspecified) | -102*
O=C(Cc1ccccc1)Nc1ccc(N2CCCCC2)cc1 | -67*
CCCCSc1nsc(NC(C)=O)n1 | -135*
O=C(O)c1cc(N/N=C/c2ccc(OCc3ccccc3)cc2)ccc1Cl | -172*
O=C(Nc1ccc(Cl)cc1)Nc1ccccc1CC[N+](=O)[O-] | -97*
COc1ccc(Cc2nnc(-c3ccccc3)o2)cc1 | -94*
COC(=O)c1sc(NC(=O)COc2ccccc2C)nc1C | -90*
CCOc1ccc(/C=C2\SC(=S)N(CCCC(=O)NCCCN3CCOCC3)C2=O)cc1 | 84
O=C(/C=C/N1CCOCC1)c1coc2ccccc12 | -104*
Cc1nc(NC(=O)c2ccccc2)sc1C | -86*
Cc1c(C(=O)N/N=C/c2c(O)ccc3ccccc23)nnn1-c1nonc1N | 63
CCOc1ccc(N)c(SSc2cc(OCC)ccc2N)c1 | -121*
Clc1ccc(/C=N/Nc2ccccn2)cc1 | -163*
O=[N+]([O-])c1ccc(S(=O)(=O)Nc2cccc(-c3ccc(N4CCOCC4)nn3)c2)cc1 | -83*
O=C(C#Cc1ccccc1)Nc1ccccc1F | -141*
COc1ccc(-c2csc(-c3ccc(C(=O)O)cc3)n2)cc1 | -160*
O=C(Nc1ccc2[nH]ncc2c1)c1ccccc1 | -81*
Cc1cc(C)c(C#N)c(SCC(=O)c2cccs2)n1 | -173*
SMILES | aSyn UTR act
COC(=O)c1c(-c2cccnc2)csc1NC(=O)c1ccc2c(c1)OCO2 | -76*
Clc1ccc(Cn2ccc(C3CC3)n2)cc1 | -95*
O=C(Nc1ccc(-c2cnco2)cc1)c1ccc(F)cc1F | -146*
CCCC1CC(=O)OC1(C)C(=O)CSc1n[nH]c(-c2ccccc2)n1 (stereo unspecified) | -66*
CC1(C)CC(=O)C(N=Nc2cccc(S(=O)(=O)N3CCOCC3)c2)=C(O)C1 | 41
Nc1nc(Nc2cccc(F)c2)nc2ccccc12 | -196*
CCC(Sc1nc2n[nH]c(C)c2c(=N)n1-c1cccc(Cl)c1C)C(=O)N(CC)CC (stereo unspecified) | 51
COc1ccc(NC(=O)/C=C/c2ccccc2)cn1 | -116*
CSc1ccccc1OCc1cc(C(=O)N(C)Cc2ccc3nsnc3c2)no1 | -160*
CCOc1ccc2cc(C(=O)c3ccccc3)c(=O)oc2c1 | -161*
